FLuc modulator: qHTS profiling assay for firefly luciferase inhibitor/activator using purifed enzyme and Km concentrations of substrates (counterscreen for miR-21 project). purified FLuc, Km substrates, luminescence inhibition. 360,000 compounds, 6.9% hits. AID 588342, 2011. Potency, µM (highest dose often 57.5 µM), hits mostly inhibitors; also: nearly all actives have a fitted effect of over 55% in size
Target sequence (P08659 whole entry, looked up): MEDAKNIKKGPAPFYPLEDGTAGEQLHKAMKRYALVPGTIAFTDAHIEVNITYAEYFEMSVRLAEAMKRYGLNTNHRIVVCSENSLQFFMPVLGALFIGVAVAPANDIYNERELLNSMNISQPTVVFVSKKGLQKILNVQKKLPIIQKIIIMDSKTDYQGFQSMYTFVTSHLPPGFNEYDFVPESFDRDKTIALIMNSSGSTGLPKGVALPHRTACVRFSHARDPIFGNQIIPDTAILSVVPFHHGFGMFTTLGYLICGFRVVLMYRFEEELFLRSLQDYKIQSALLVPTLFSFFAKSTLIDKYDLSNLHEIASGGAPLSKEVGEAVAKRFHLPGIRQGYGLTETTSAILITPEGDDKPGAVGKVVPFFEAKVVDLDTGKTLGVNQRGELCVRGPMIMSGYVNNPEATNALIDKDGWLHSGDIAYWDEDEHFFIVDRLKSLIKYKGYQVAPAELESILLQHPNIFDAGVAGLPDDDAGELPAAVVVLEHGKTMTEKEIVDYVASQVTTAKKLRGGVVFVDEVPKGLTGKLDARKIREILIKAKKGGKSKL
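Biochemical qHTS of compounds, final roughly 60 µM downward over six points, against 10 nM purified firefly luciferase using Km concentrations of substrates (10 uM D-luciferin, 10 uM ATP) in Tris acetate pH 7.5 buffer; luminescence output.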
NPC1 prom act: qHTS Assay for NPC1 Promoter Activators. Huh7 NPC1 promoter luciferase reporter, 24 h. Potency, µM (doses to about 9.22 µM), hits mostly activators. 320,000 compounds, 2.4% hits; also: nearly all actives have a fitted effect of over 60% in size
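Stably transfected Huh7 (NPC1 promoter→luciferase), 1500 cells/well in Opti-MEM + 10% FBS, 2 h settle, then compound 24 h at 37 °C. Luminescence after 10 min with Amplite reagent.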
Rab9 prom act: qHTS Assay for Rab9 Promoter Activators. Huh7 Rab9 promoter-luciferase reporter, luminescence, 24 h. Potency, µM (titrated, usually from 9.22 µM), hits mostly activators. AID 485297, 2010. 320,000 compounds, 2.8% hits; also: nearly all actives have a fitted effect of over 60% in size
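Steps: seed 1500 Huh7 Rab9-luc cells per well, rest 2 h at 37 °C; add compound in DMSO; incubate 24 h; add luciferase reagent, 10 min ambient; read luminescence.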
SMN2 splice up: qHTS Assay for Enhancers of SMN2 Splice Variant Expression | HEK293 SMN2-luciferase splicing reporter, luminescence, 30-36 h | Potency, µM (titrated, usually from 46.1 µM), hits mostly activators | 210,000 compounds, 2.8% hits; also: nearly all actives have a fitted effect of over 55% in size
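HEK293 cells carry an SMN2 […]–luciferase reporter in which exon 7 inclusion puts luciferase in frame. Cells were plated 10-12 h before compound addition, then incubated 30-36 h at 37C. ONE-Glo luminescence was read; sodium butyrate at 4.5 mM final served as control.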
Luc counter: Counterscreen for Luciferase (Kinase-Glo TM) Inhibition | Kinase-Glo luciferase, ATP luminescence, 8 min | 200,000 compounds, 0.28% hits | Potency, µM (top dose mostly 38.3 µM), most hits filed as inhibitors; also: nearly all actives have a fitted effect of over 60% in size
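Kinase-Glo luciferase light output from ATP and luciferin was measured with 10 uM ATP, within the enzyme's linear range. Buffer: 50 mM imidazole pH 7.2, 50 mM KCl, 7 mM MgCl2, 0.01% Tween 20, 0.05% BSA; luminescence read after 8 min at ambient temperature.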
ELG1 genotox: qHTS screen for small molecules that induce genotoxicity in human embryonic kidney (HEK293T) cells expressing luciferase-tagged ELG1. 330,000 compounds, 1.3% hits. Potency, µM (top dose mostly 46 µM), most hits filed as activators. HEK293T ELG1-luciferase reporter, luminescence, 16 h; also: nearly all actives have a fitted effect of over 60% in size
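ELG1-luciferase HEK293T cells, 2,000/well; compound pinned in; 16 hr, 37 °C, 5% CO2; ONE-Glo, 30 min RT; luminescence on CCD imager.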
Hits are given with their value; n = inactive; u = inconclusive; x = no result shown; [ ] = remark or other dose. Only some compounds are listed: those with a hit (about 7.5% of all), similar ones and a draw of the others. Calls follow the shape of the dose curve; as a rule, active = well fitted curve in the direction sought with a large enough effect; inconclusive = small, poorly fitted or top-dose-only effect, or another doubt; inactive = no such curve, though single readings can be large; an effect the other way counts as inactive or inconclusive.

SMILES	FLuc modulator	NPC1 prom act	Rab9 prom act	SMN2 splice up	Luc counter	ELG1 genotox
CCOc1ccc(-c2cc(C(=O)OC)[nH]n2)cc1	9.53µM	3.16µM	2.24µM	x	n	u
COc1cccc(-c2nnc(NC(=O)c3cccc(F)c3)o2)c1	16.9µM	n	n	x	x	u
CCCn1c(/C=C/c2cc[n+](C)cc2)nc2ccccc21	n	n	n	x	x	n
CCc1ccc(N2CC(C(=O)Nc3ccc4c(c3)OCO4)CC2=O)cc1 (stereo not given)	n	n	n	x	x	n
O=C(Nc1ncc(Cc2ccccc2)s1)C1COc2ccccc2O1 (stereo not given)	3µM	1.6µM	2.8µM	10µM	n	n
Cc1ccc(-c2nc3cc(NS(=O)(=O)c4ccc(C)cc4)ccc3o2)cc1	u	n	n	n	n	n
CCc1ccc(-c2nnn(CCC(=O)OC)n2)cc1	15.1µM	n	n	n	n	n
Cc1ccc(-c2nnc(SCC(=O)NCc3ccccc3)o2)cc1	n	x	x	n	x	x
COC(=O)C(C)Oc1ccc(-c2nccc(-c3ccc(F)cc3)n2)cc1 (stereo not given)	15µM	n	n	x	x	n
FC(F)(F)c1cccc(N2CCc3cn[nH]c32)c1	23.9µM	n	n	n	n	n
COc1ccc(NC(=O)C(C)NS(=O)(=O)c2ccccc2)cc1Cl (stereo not given)	n	n	n	n	n	n
COc1cc(/C=N/NC(=O)CCC(=O)Nc2ccc(C)cc2)ccc1O	n	n	n	n	n	n
CN(C)/C=C/C(=O)c1ccc(Cl)cc1	u	n	n	n	n	n
O=C(Nc1ccccc1Cl)NC1CCCCCCC1	13µM	u	u	x	x	u
Cc1c(C(C)(C)C)s/c(=N/S(=O)(=O)c2ccccc2)n1C	n	n	n	x	x	n
Cc1ccc(Nc2nc(N/N=C/c3c[nH]c4ccccc34)nc(N3CCOCC3)n2)cc1	u	n	n	n	n	n
O=C(CN1CCN(Cc2cccc3ccccc23)CC1)NCCc1ccccc1	n	n	n	x	x	n
OC(Cn1cncn1)(c1ccccc1)c1ccccc1	n	n	n	x	n	n
CCC(=O)Nc1ccccc1C(=O)C(=O)Nc1ccccc1	n	u	2.51µM	u	n	n
CCN1C(=S)SC(=O)C1=C1C=C(C)N(CCO)C(C)=C1	7.57µM	1.26µM	1.41µM	n	n	5.17µM
Cc1cccc(Nc2nnc(SCc3cc(=O)n4cc(C)ccc4n3)s2)c1	n	n	n	n	n	n
O=C(/C=C/c1ccccc1)NCc1cccnc1	n	n	n	x	n	n
COCn1c(-c2cccc(Br)c2)nc2ccccc21	16.9µM	n	n	x	x	u
CC(C)N(C(=O)CN1C(=O)NC(c2ccccc2)(c2ccccc2)C1=O)C(C)C	n	n	n	x	x	n
O=[N+]([O-])c1ccccc1NCCOc1ccccc1	9.53µM	u	u	u	n	u
SMILES	FLuc modulator	NPC1 prom act	Rab9 prom act	SMN2 splice up	Luc counter	ELG1 genotox
NC(=S)N/N=C/c1c(O)ccc2ccccc12	n	n	n	x	x	n
Cn1cccc1C(=O)NC(=O)COC(=O)C12CC3CC(CC(O)(C3)C1)C2	6µM	n	n	n	n	9.2µM
c1ccc2c(CSc3nnc(-c4ccncc4)o3)cccc2c1	n	n	n	n	n	n
CCn1cnc2cc(NCc3ccc(N(C)C)cc3)ccc21	u	n	n	n	n	u
Cc1nnc(N/N=C/c2ccc(-c3ccc(Br)cc3)o2)n1N	u	n	n	n	n	n
COc1cccc(/C=C2\SC(N3CCC(C)CC3)=NC2=O)c1OC	17µM	n	n	x	x	n
CCOC(=O)c1sc(NC(=O)c2c(C)nn(Cc3ccccc3)c2C)cc1C	21µM	n	n	n	n	n
O=C(COc1ccccc1)Nc1ccc2c(c1)nc1n2CCOC1	u	u	u	n	n	u
Cc1cc(C)n(-c2nc(NCCCO)c3c4c(sc3n2)CCCC4)n1	21µM	n	n	n	n	n
Oc1ccc(/C=N/Nc2nccnc2Cl)c(O)c1	23.9µM	n	n	n	3.55µM	u
Cc1nc(NC(=O)c2ccccc2)sc1-c1csc(NCc2ccccc2)n1	u	n	n	n	n	n
N#C/C(=C\c1ccc(N2CCOCC2)o1)C(=O)NC1CCCCC1	17µM	n	n	x	x	n
Cc1cc(/C=N/NC(=O)c2ccccn2)c(C)n1-c1cccc([N+](=O)[O-])c1	u	n	n	n	n	n
O=C(c1cc(-c2ccccn2)nc2ccccc12)N1CCN(c2ncccn2)CC1	u	n	n	n	n	n
O=C(/C=C/c1cccs1)c1ccc([N+](=O)[O-])cc1	4.3µM	n	n	x	x	n
Nc1ccccc1-c1nc2ccccc2[nH]1	12µM	4µM	6.3µM	u	n	10µM
N/C(=N\OC(=O)CCc1ccccc1)c1ccc(Br)cc1	u	n	n	n	n	n
O=C(c1cc2c(=O)n3ccccc3nc2s1)N1CCOCC1	19µM	2.8µM	3.2µM	11µM	n	4.1µM
CCCCCC(=O)Nc1ccc2oc(-c3cncc(Br)c3)nc2c1	n	0.708µM	1.58µM	11.2µM	n	u

Source: PubChem
